Screening results: PubChem, several laboratories
SARS 3CLpro inh – SARS-CoV 3CLpro protease inhibitors, primary screen, biochemical, quenched FRET | Replicase polyprotein 1ab (Severe acute respiratory syndrome coronavirus), P0C6X7 | actives 0.14% (n = 290,000) | recombinant SARS-CoV 3CLpro, quenched FRET peptide cleavage | inhibition, % at 6 µM; in the data active means inhibition above about 12%
PfHsp40 rescue – rescue of yeast from PfHsp40 toxicity, primary screen, S. cerevisiae, ATP luminescence | S. cerevisiae expressing PfHsp40, growth rescue | growth rescue, % at 12.5 µM | actives 0.68% (n = 340,000) | AID 504582, 2011; in the data active means growth rescue above about 28%, passing the limit was not always enough;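 further: yeast W303a lacking pdr1 and pdr3 grown in galactose medium; growth measured after three days at 30 °C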
PrP UTR inh – inhibition of PrP 5' UTR reporter expression; actives 0.35% (n = 340,000); inhibition, % (concentration not given with the values); cell-based PrP 5' UTR mRNA reporter, plate reader; AID 488862, 2010; in the data active means inhibition above about 52%
Vc quorum ag – inducers of Vibrio cholerae quorum light production without autoinducers, primary screen, BH1578 luxS cqsA deficient, single point; AID 588436, 2011; actives 0.16% (n = 350,000); activation, % at 18.7 µM; V. cholerae BH1578 lux reporter, luminescence, 6 h; in the data active means activation mostly above about 9.7%, no sharp cut-off
PrPC TRFRET – inhibitors of human cell surface prion protein PrPC, primary screen, cell-based, TR-FRET | Major prion protein (Homo sapiens), P04156 | actives 0.43% (n = 370,000) | TR-FRET read-out | AID 720596, 2013 | inhibition, % at 13.8 µM; in the data active means inhibition above about 24%
PriA SSB inh – inhibitors of Klebsiella pneumoniae PriA binding to SSB C-terminal tail, primary screen, biochemical, AlphaScreen. PriA–SSB C-terminal tail interaction (Klebsiella pneumoniae). AlphaScreen SSBct-PriA binding, biotinylated peptide. inhibition, % at 33 µM. actives 0.6% (n = 430,000); in the data active means inhibition mostly above about 37%, no sharp cut-off; inactive means mostly below about 20%
PrPC TRFRET cf – confirmation of inhibitors of cell surface human prion protein, confirmation, cell-based, TR-FRET. actives 65% (n = 1,500). inhibition, % at 13.8 µM. cell surface PrPC level. AID 743200, 2013. shares compounds with PrPC TRFRET; in the data active means inhibition above about 25%
LD9 cytotox – cytotoxicity in LD9 cells, cytotoxicity control for cell surface PrPc inhibitor project, cell-based, luminescence, high throughput | AID 743201, 2013 | luminescence viability | actives 29% (n = 1,500) | inhibition, % at 13.8 µM | shares compounds with PrPC TRFRET; in the data active means inhibition above about 9.5%
Large screens that a line does not name were inactive (follow-up assays come after a bar, where shown). In the library only some 1.6% were active in any assay of this set; here they are far more common.

COc1cccc(NC(=O)NCC(c2ccc3c(c2)CCN3C)N(C)C)c1 (stereo unspecified)	none (no result: SARS 3CLpro inh, PfHsp40 rescue, PrP UTR inh, Vc quorum ag, PrPC TRFRET)
Cc1n[nH]c(=S)c2nn(-c3cccc(Cl)c3)c(C)c12	PrPC TRFRET 36.1 (no result: PfHsp40 rescue, PrP UTR inh, Vc quorum ag, PriA SSB inh) | PrPC TRFRET cf 67.2 | LD9 cytotox inactive
CSC1CC2CCC(C1)N2C(=O)c1ccc(F)cc1 (stereo unspecified)	none (no result: SARS 3CLpro inh, PfHsp40 rescue, PrP UTR inh, Vc quorum ag, PrPC TRFRET)
CC(=O)Nc1ccc(CNc2nc(NC(C)C)nc3cc(-c4ccccc4)sc23)cc1	none (no result: SARS 3CLpro inh, PfHsp40 rescue, PrP UTR inh, PriA SSB inh)
COc1ccc(OC)c(-n2c(CNC(=O)c3ccc(S(=O)(=O)N4CCOCC4)cc3)nnc2SCC(=O)Nc2nc3ccccc3s2)c1	none (no result: SARS 3CLpro inh, PfHsp40 rescue, PrP UTR inh, Vc quorum ag, PrPC TRFRET)
CN1CCN(c2ccc([N+](=O)[O-])cc2C(=O)N2CCOCC2)CC1	none
CCCOc1ccc(C(CC(=O)O)NC(=O)c2sc3ccccc3c2Cl)cc1 (stereo unspecified)	PrPC TRFRET 43 | PrPC TRFRET cf 34 | LD9 cytotox inactive
CCOc1cccc(N2C(=O)CC(N(CCc3ccc(OC)c(OC)c3)C(=O)CC)C2=O)c1 (stereo unspecified)	none
COc1cccc2cc(C(=O)NCCn3ccnc3-c3cccnc3)oc12	none (no result: SARS 3CLpro inh, PfHsp40 rescue, PrP UTR inh, Vc quorum ag, PrPC TRFRET)
COc1ccc(Cn2cccc(NC(=O)Nc3cccc(OC)c3)c2=O)cc1	PrPC TRFRET 25 | PrPC TRFRET cf 29 | LD9 cytotox inactive
CN(C)c1nc(N2CCOCC2)ncc1NC(=O)c1ccc(Cl)cc1Cl	none (no result: SARS 3CLpro inh, PfHsp40 rescue, PrP UTR inh, Vc quorum ag, PrPC TRFRET)
CCOc1ccc(-c2noc(CN3N=NC4C(=O)N(c5ccc6c(c5)CCC6)C(=O)C43)n2)cc1OC (stereo unspecified)	none (no result: SARS 3CLpro inh, PfHsp40 rescue, PrP UTR inh, Vc quorum ag, PrPC TRFRET)
O=C(NC(=S)NCc1cccnc1)c1ccc(Br)o1	none (no result: SARS 3CLpro inh, PfHsp40 rescue, PrP UTR inh, Vc quorum ag, PrPC TRFRET)
CC(=O)N1CCCc2cc(S(=O)(=O)N3CCCC(C(=O)N4CCN(c5cc(C)ccc5C)CC4)C3)ccc21 (stereo unspecified)	PrPC TRFRET 25 | PrPC TRFRET cf inactive | LD9 cytotox 9.3
O=C(O)c1ccc(NC(=O)c2cn(-c3ccccc3)nc2-c2ccccc2)cc1	none
Cc1c(CC(=O)O)c(=O)oc2c(C)c3occ(-c4ccccc4)c3cc12	PrPC TRFRET 28 | PrPC TRFRET cf inactive | LD9 cytotox inactive
N#Cc1cccc(C(c2nnnn2C2CCCC2)N2CCCCCC2)c1 (stereo unspecified)	PrPC TRFRET 41 | PrPC TRFRET cf inactive | LD9 cytotox inactive
COc1ccccc1CNc1nc(Nc2cccc(-c3cnco3)c2)c2sccc2n1	PrPC TRFRET 25 (no result: SARS 3CLpro inh, PfHsp40 rescue, PrP UTR inh, PriA SSB inh) | PrPC TRFRET cf 33 | LD9 cytotox 35
CC(C)C(=O)NC(c1ccc(Cl)cc1Cl)c1ccc2cccnc2c1O (stereo unspecified)	PrPC TRFRET 30 | PrPC TRFRET cf 25 | LD9 cytotox 9.8
Cc1nc(SCC(=O)Nc2cc(C(N)=O)cc(C(N)=O)c2)c2c(C)c(C)sc2n1	PrPC TRFRET 85 | PrPC TRFRET cf 94 | LD9 cytotox inactive
COC(=O)c1ccc(S(=O)(=O)NCc2nn(C)c3c2CCCC3)cc1	none (no result: SARS 3CLpro inh, PfHsp40 rescue, PrP UTR inh, Vc quorum ag, PrPC TRFRET)
CC(C)(C)c1ccc(OCCC(=O)Nc2cccc(S(=O)(=O)N3CCOCC3)c2)cc1	PrPC TRFRET 25 | PrPC TRFRET cf inactive | LD9 cytotox inactive
Cc1ccccc1Cn1cc(NC(=O)c2cc(-c3ccco3)on2)cn1	PrPC TRFRET 30 | PrPC TRFRET cf inactive | LD9 cytotox inactive
O=C(O)c1ccccc1C(=O)c1cccc2c(Br)cccc12	PrPC TRFRET 60 (no result: SARS 3CLpro inh) | PrPC TRFRET cf 91 | LD9 cytotox inactive
COc1ccccc1-c1ncn(Cc2cccc(-c3ccccc3)c2)c1CC(C)C	PrPC TRFRET 27 (no result: SARS 3CLpro inh, PfHsp40 rescue, PrP UTR inh, Vc quorum ag, PriA SSB inh) | PrPC TRFRET cf inactive | LD9 cytotox inactive
NC(=O)C1=C[C@@H](c2coc3ccccc3c2=O)C[C@@H](OCCCCO)O1	PrPC TRFRET 27.1 | PrPC TRFRET cf 31.5 | LD9 cytotox inactive
CCc1ccc(NC(=O)C2CCCN(S(=O)(=O)c3ccc4c(c3)CCCN4C(C)=O)C2)cc1 (stereo unspecified)	PrPC TRFRET 25 | PrPC TRFRET cf 37 | LD9 cytotox inactive
Cc1cccc(NNC(=O)C(=O)NNc2cccc(C)c2)c1	PrPC TRFRET 29 | PrPC TRFRET cf inactive | LD9 cytotox inactive
CC(C)C[C@@H](CN1CCC[C@H]1CN1C(=O)C(=O)NC[C@@H]1Cc1ccccc1)N1C[C@H](Cc2ccc(O)cc2)N(CC2CCCCCC2)C(=O)C1=O	PrPC TRFRET 26.1 (no result: SARS 3CLpro inh, PfHsp40 rescue, PrP UTR inh, Vc quorum ag, PriA SSB inh) | PrPC TRFRET cf inactive | LD9 cytotox inactive
O=C(O)c1cc(-n2nnnc2SCc2ccc([N+](=O)[O-])cc2)ccc1Cl	none
Cc1nc2ccccc2c2oc(C(=O)N3CCN(C4CCCCC4)CC3)cc12	PrPC TRFRET 26 | PrPC TRFRET cf inactive | LD9 cytotox 15
Clc1ccc(C2=Nn3c(nnc3-c3n[nH]c4c3CCC4)SC2)cc1	none
CCOc1ccc(NC(=O)C(=O)NCc2ccncc2)cc1	none
NC[C@@H](c1ccco1)N1CCOCC1	none (no result: SARS 3CLpro inh, PfHsp40 rescue, PrP UTR inh, Vc quorum ag, PrPC TRFRET)
C=C1CC2(CC(c3ccccc3)OC(c3ccccc3)C2)OC1=O (stereo unspecified)	PrPC TRFRET 49.2 (no result: SARS 3CLpro inh) | PrPC TRFRET cf inactive | LD9 cytotox 69.8
C=C1C(=O)O[C@@H]2C[C@@H](C)[C@@H]3C=CC(=O)[C@@]3(C)[C@@H](OC(C)=O)[C@H]12	PrPC TRFRET 95 (no result: SARS 3CLpro inh, PfHsp40 rescue, PrP UTR inh, Vc quorum ag) | PrPC TRFRET cf 104 | LD9 cytotox 34
Cc1c(N/N=C(\C#N)C(=O)c2ccc(Cl)cc2)c(=O)n(-c2ccccc2)n1C	PfHsp40 rescue 99.5, PrPC TRFRET 34.5 (no result: PriA SSB inh) | PrPC TRFRET cf 25.5 | LD9 cytotox 24.7
COCC(=O)Nc1cc(C)nn1-c1nc2c(c(=O)[nH]1)CCC2	none (no result: SARS 3CLpro inh, PfHsp40 rescue, PrP UTR inh, Vc quorum ag, PrPC TRFRET)
COc1ccc(CC(=O)NC(c2ccccc2)c2ccc(C)cc2)c(OC)c1 (stereo unspecified)	PrPC TRFRET 30 | PrPC TRFRET cf 28 | LD9 cytotox inactive
Nc1c(C(=O)Nc2ccc3c(c2)OCCO3)nnn1Cc1cccc(Br)c1	PrPC TRFRET 29 (no result: SARS 3CLpro inh) | PrPC TRFRET cf inactive | LD9 cytotox inactive
